PubChem BioAssay (NCATS)
Records with an inconclusive call do not appear. A number with no mark means an inactive call. Calls of active or inactive are those of the source. Calls come from the whole dose curve; as a rule, active = well fitted inhibition curve with a large enough effect; inconclusive = small, poorly fitted or top-dose-only effect; inactive = no such curve, though single readings can be large or run the other way.

Biological target: Cytochrome P450 2C9 (Homo sapiens) (UniProt P11712)
Sequence (P11712 whole entry, looked up): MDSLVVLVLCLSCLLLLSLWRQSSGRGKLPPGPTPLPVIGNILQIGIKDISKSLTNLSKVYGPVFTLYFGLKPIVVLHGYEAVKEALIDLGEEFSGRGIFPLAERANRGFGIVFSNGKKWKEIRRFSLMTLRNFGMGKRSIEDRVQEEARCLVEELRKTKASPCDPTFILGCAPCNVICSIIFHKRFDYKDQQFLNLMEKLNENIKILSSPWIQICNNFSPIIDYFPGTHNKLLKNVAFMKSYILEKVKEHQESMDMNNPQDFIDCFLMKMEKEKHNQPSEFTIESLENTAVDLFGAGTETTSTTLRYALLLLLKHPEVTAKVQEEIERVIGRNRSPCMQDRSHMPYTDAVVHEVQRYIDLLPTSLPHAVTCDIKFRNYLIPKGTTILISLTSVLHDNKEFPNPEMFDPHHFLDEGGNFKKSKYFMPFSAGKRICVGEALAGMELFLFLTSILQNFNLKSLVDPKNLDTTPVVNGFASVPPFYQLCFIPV
Assay: qHTS Assay for Inhibitors and Substrates of Cytochrome P450 2C9 (AID 883); note: nearly all actives have a fitted effect of over 60% in size
Details: recombinant CYP2C9, luciferin-H luminescence, 60 min; series mostly up to 57.1 µM
Experimental: NIH Molecular Libraries Screening Centers Network [MLSCN] NIH Chemical Genomics Center [NCGC] MLSCN Grant: None NCGC Assay Overview: The P450 gene superfamily is involved in the metabolism and clearance of xenobiotics. This assay used human CYP2C9 to measure the hydroxylation of deoxyluciferin (Luciferin-H; P450 Glo-Buffer) to luciferin. The luciferin is then measured by luminescence after the addition of a luciferase detection reagent. Luciferin-H concentration in the assay was equal to its Michaelis constant KM for CYP2C9. Inhibitors and some substrates limit the production of luciferin, and decrease measured luminescence.
NCGC Assay Protocol Summary: Two uL of enzyme and substrate mix (final concentrations: 10nM CYP2C9, 100uM Luciferin-H, 25mM KPO4) were dispensed into a white, solid bottom 1536-well microtiter plate. 23nL of compound was transferred by a pin tool. The plate was incubated at 37C for 10 min. Two uL of an NADPH regeneration solution (Promega supplied reagent) was dispensed and the reaction was allowed to continue for 60 min at 37C. Then the reaction was stopped by reconstituted P450 Glo-Buffer. After another 20 min of incubation the plate was read on the ViewLux (Perkin Elmer) at 60 sec exposure and 2x2 binning. This protocol was carried out with Promega-Glo reagents and further information can be found at http://www.promega.com/tbs/tb325/tb325.pdf. Data were normalized to the to AC100 inhibition (57uM sulphaphenazole). Keywords: P450, CYP2C9, Luciferase, MLSMR, MLSCN, NIH Roadmap, qHTS, NCGC
% is set by controls: 0 for no effect and ±100 for the full control effect; potency is the fitted concentration of half-maximal effect.

SMILES | Potency | activity change, negative = inhibition
CC(C)c1ccc(C(c2c(O)c3ccccc3oc2=O)c2c(O)c3ccccc3oc2=O)cc1 | 3.16 µM (active) | –
CN1CCCC2(CCN(C(=O)c3ccncc3)CC2)C1 | inactive | –
COc1cc([C@H]2c3cc4c(cc3[C@@H](O)[C@@H]3COC(=O)[C@H]23)OCO4)cc(OC)c1OC | 1.26 µM (active) | –
CN1Cc2c(ccc3c2OCO3)[C@@H]2[C@@H](O)Cc3cc4c(cc3[C@@H]21)OCO4 | inactive | –
Cc1c(O)c(=O)ccn1C | – | 39.1% [at 11.4 µM]
CC(C)NC(=O)N1CC[C@@]2(CCCNC2)C1 | inactive | –
O=C(Oc1ccccc1)N1CCC2(CC1)CN(Cc1ccncc1)C2 | 3.16 µM (active) | –
CC(C)c1c(CN(C)[C@@H](C)Cc2ccccc2)n(C)n(-c2ccccc2)c1=O | 7.94 µM (active) | –
CCCCC/C=C\C/C=C\C/C=C\C/C=C\CCCC(=O)Nc1ccc(O)cc1 | 5.01 µM (active) | –
COc1ccc2c(c1O)-c1c(OC)c(OC)cc3c1[C@H](C2)N(C)CC3 | inactive | –
C[C@@]12CC[C@H]3[C@@H](CC[C@@H]4C[C@H]5S[C@H]5C[C@]43C)[C@H]1CC[C@H]2O | 0.005 µM (active) | –
O=C(c1ccco1)N1CCC[C@@]2(CCN(Cc3ccncc3)C2)C1 | 3.16 µM (active) | –
O=C(O)C1=CCCN(CCOC(c2ccc(C(F)(F)F)cc2)c2ccc(C(F)(F)F)cc2)C1 | 2.51 µM (active) | –
CN1CC[C@]2(C)c3cc(O)ccc3N(C)[C@@H]12 | 25.1 µM (active) | –
C[N+]1=Cc2cc3c(cc2CC1)OCO3 | inactive | –
c1cncc([C@H]2CCCCN2)c1 | 7.94 µM (active) | –

SMILES | Potency | activity change, negative = inhibition
CC1=NCCc2c1[nH]c1cc(O)ccc21 | inactive | –
CCOc1ccc2c(c1)C(C)=CC(C)(C)N2 | 2 µM (active) | –
COc1cc(C=C(C#N)C#N)cc(O)c1O | 2.51 µM (active) | –
O=C1C=C2C=C[C@H]3C[C@@]2(O1)[C@H]1CCCCN31 | inactive | –
O=C(Oc1ccccc1)N1CCC2(CCN(Cc3ccncc3)CC2)CC1 | 3.98 µM (active) | –
CC(C)[C@@]1(NC(=O)[C@@H]2C[C@H]3c4cccc5[nH]cc(c45)C[C@@H]3N(C)C2)O[C@]2(O)[C@H]3CCCN3C(=O)[C@H](Cc3ccccc3)N2C1=O | 2.51 µM (active) | –
COc1ccc2c(c1OC)C(=O)O[C@H]2[C@H]1c2cc3c(cc2CCN1C)OCO3 | 3.98 µM (active) | –
COc1cc(CNC(=O)CCCC/C=C\C(C)C)ccc1O | 3.98 µM (active) | –
S=C(S)N1CCCC1 | 2 µM (active) | –
CCC[C@@](C)(COC(N)=O)COC(=O)NC(C)C | inactive | –
COc1cc2c(c(OC)c1OC)-c1ccc(O)c(=O)cc1[C@@H](NC(C)=O)CC2 | inactive | –
COCC(=O)N1CCC2(CCCN(Cc3ccncc3)C2)CC1 | 5.01 µM (active) | –
COc1ccc(C[C@H]2c3cc(OC)c(OC)cc3CCN2C)cc1OC | inactive | –
CN1[C@@H]2CC[C@H]1CC(O)C2 (stereo partly specified) | inactive | –
N#Cc1cccc(NC(=O)N2CC[C@@]3(CCCN(C(=O)Oc4ccccc4)C3)C2)c1 | inactive | –
